In PubChem BioAssay (Tox21):
Inconclusive results are not listed. Active and inactive are the calls of the source. Unless noted, calls follow the shape of the dose curve; as a rule, active = well fitted curve in the direction sought with a large enough effect in the repeat runs; inconclusive = weak or mixed curves; inactive = no such curve, though single readings can be large; an effect the other way counts as inactive or inconclusive.

Experiments:
[1] = qHTS assay to identify small molecule agonists of the sonic hedgehog signaling (Shh) pathway - cell viability counter screen (AID 1259366); also: nearly all actives have a fitted effect of over 50% in size
Procedure, shortened: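 After a 4hr attachment at 37C, NIH/3T3 cells bearing an integrated Gli1-driven luciferase reporter were dosed with compounds. Treatment lasted 24hr, with the final hour including CellTiter-Fluor for a fluorescence viability measurement.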

[2] = qHTS assay to identify small molecule antagonists of the sonic hedgehog signaling (Shh) pathway - cell viability counter screen (AID 1259367); also: nearly all actives have a fitted effect of over 55% in size
Procedure, shortened: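 Fluorescence read-out (CellTiter-Fluor, 1 hr at 37C) taken after 23 hr compound treatment of 3T3 Gli1-Luc cells stimulated with conditioned medium. Cells were seeded at 2,000 per well and pre-incubated 4 hr.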

[3] = qHTS assay to identify small molecule agonists of the sonic hedgehog signaling (Shh) pathway (AID 1259368; calls by dose curve;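 also: NIH/3T3-derived 3T3Gli1-Luc cells carrying a stable Gli1-driven firefly luciferase reporter; series mostly up to about 92 µM; nearly all actives have a fitted effect of over 15% in size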)
Procedure, shortened: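 Stable NIH/3T3 Gli1-Luc reporter clone; 24 hr cpd exposure after a 4 hr settling period; luminescence endpoint.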

[4] = qHTS assay to identify small molecule antagonists of the sonic hedgehog signaling (Shh) pathway (AID 1259369; calls by dose curve; also: nearly all actives have a fitted effect of over 45% in size)
Procedure, shortened: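 Gli1 transcriptional reporter (firefly Luc) in NIH/3T3 background, conditioned-medium activated. 24hr exposure, luminescence endpoint.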

[5] = qHTS assay to identify small molecule agonists of the androgen receptor (AR) signaling pathway in the presence of an antagonist - cell viability counter screen (AID 1259379);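 also: MDA-kb2 human breast cancer cells carrying an MMTV luciferase reporter; series mostly up to about 92 µM; nearly all actives have a fitted effect of over 25% in size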
Procedure, shortened: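 Counter screen for cell viability run in parallel with the AR agonist-mode luciferase assay. MDA-kb2 cells were co-treated with nilutamide (3.0uM final) and compounds, then incubated 16 hr at 37C, and CellTiter-Fluor fluorescence was measured.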

[6] = qHTS assay to identify small molecule agonists of the estrogen receptor beta (ER-beta) signaling pathway - cell viability counter screen (AID 1259380); also: nearly all actives have a fitted effect of over 30% in size
Procedure, shortened: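 In this qHTS counter screen, HEK293T cells carrying an ER-beta/UAS beta-lactamase reporter, grown in 2% charcoal-stripped FBS, received compound for 16 hr; ATP-based CellTiter-Glo luminescence was then read after 30 min at room temperature.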

[7] = target: Androgen receptor (Homo sapiens) (UniProt P10275); test: qHTS assay to identify small molecule agonists of the androgen receptor (AR) signaling pathway in the presence of an antagonist (AID 1259381; calls by dose curve; also: nearly all actives have a fitted effect of over 15% in size)
Procedure, shortened: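 AR antagonist background: nilutamide 3.0uM final. Cell line: MDA-kb2, MMTV-driven luciferase, responsive to both AR and GR. Exposure 16hr, 37C, no CO2; ONE-Glo luminescence.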

[8] = qHTS assay to identify small molecule antagonists of the estrogen receptor beta (ER-beta) signaling pathway - cell viability counter screen (AID 1259382); also: series mostly up to about 92 µM; nearly all actives have a fitted effect of over 55% in size
Procedure, shortened: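 HEK293T ER-beta-UAS-bla, 2% charcoal-stripped FBS; compounds + 1nM E2 16 hr 37C; CellTiter-Glo luminescence, 30 min RT.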

[9] = target: Estrogen receptor (Homo sapiens) (UniProt P03372); test: qHTS assay to identify small molecule agonists of the estrogen receptor alpha (ER-alpha) signaling pathway in the presence of an antagonist (AID 1259383; calls by dose curve; also: top concentration of the series differs between compounds; nearly all actives have a fitted effect of over 15% in size)
Procedure, shortened: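 ER-alpha agonism measured under antagonist challenge: 10.0nM ICI-182,780 (final) plus compound, 15 concentrations, 22hr, VM7Luc4E2 ERE-luciferase cells. Read by luminescence.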

[10] = qHTS assay to identify small molecule agonists or antagonists of the thyroid stimulating hormone receptor (TSHR) signaling pathway - wild type cell line counter screen (AID 1259384; calls by dose curve)
Procedure, shortened: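 Wild-type Hek293 cells, 800/well, 18 h at 37C, then compound with Ro20-1724 for 30 min RT. cAMP by HTRF (cAMP-d2/anti-cAMP cryptate), 1 h RT, fluorescence read. 15 concentrations, triplicates.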

[11] = target: Thyrotropin receptor (Homo sapiens) (UniProt P16473); test: qHTS assay to identify small molecule antagonists of the thyroid stimulating hormone receptor (TSHR) signaling pathway (AID 1259385; calls by dose curve; also: nearly all actives have a fitted effect of over 20% in size)
Procedure, shortened: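 TSHR-HEK293 cells (800/well) plated 18 h, then compounds with Ro20-1724 and TSH at 1.5 ng/mL final, 30 min at room temperature. cAMP quantified by HTRF (cAMP-d2/anti-cAMP-cryptate, 1 h); 15 concentrations in triplicate.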

[12] = qHTS assay to identify small molecule agonists of the estrogen receptor alpha (ER-alpha) signaling pathway in the presence of an antagonist - cell viability counter screen (AID 1259386);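 also: series mostly up to about 92 µM; cells exposed to compounds for 22 h at 37 °C before the viability read; nearly all actives have a fitted effect of over 30% in size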
Procedure, shortened: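 Steps: 5-day stripped-FBS culture; seed and incubate 24hr; add ICI-182,780 (10.0nM final); pin 15-point compound titration; incubate 22hr at 37C; add CellTiter-Fluor at 21hr; read fluorescence.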

[13] = target: Progesterone receptor (Homo sapiens) (UniProt P06401); test: qHTS assay to identify small molecule agonists of the progesterone receptor (PR) signaling pathway (AID 1346784; calls by dose curve; also: nearly all actives have a fitted effect of over 30% in size; also: potency is read from the fitted curve at half-maximal effect)
Procedure, shortened: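 Using charcoal-stripped serum (2%) to limit endogenous steroids, PR-UAS-bla HEK 293T cells received compounds for 16 hr at 37C after 6 hr plating; beta-lactamase FRET fluorescence was recorded following 2 hr substrate loading at room temperature.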

[14] = target: Progesterone receptor (Homo sapiens) (UniProt P06401); test: qHTS assay to identify small molecule antagonists of the progesterone receptor (PR) signaling pathway (AID 1346795; active = well fitted inhibition curve with a large enough effect in the signal ratio in the repeat runs, not every such curve was filed as active; the % refers to the signal ratio)
Procedure, shortened: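 Inhibition of R5020-induced (1 nM final) beta-lactamase reporter signal in PR-UAS-bla HEK293T cells was scored by FRET fluorescence after overnight (16 hr) compound treatment.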

[15] = qHTS assay to identify small molecule antagonists of the progesterone receptor (PR) signaling pathway - cell viability counter screen (AID 1346798); also: series mostly up to about 92 µM; nearly all actives have a fitted effect of over 50% in size
Procedure, shortened: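 ATP content as viability readout: CellTiter-Glo luminescence, 30 min room temperature, in PR-UAS-bla HEK293T cells after 16 hr compound/R5020 treatment at 37C and 5% CO2.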

[16] = qHTS assay to identify small molecule agonists of the progesterone receptor (PR) signaling pathway - cell viability counter screen (AID 1346799; calls by dose curve; also: nearly all actives have a fitted effect of over 45% in size)
Procedure, shortened: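 Cytotoxicity in PR-bla HEK293T cells: 16 h compound, 37C; CellTiter-Glo added post-FRET read; luminescence after 30 min RT.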

[17] = qHTS assay to identify small molecule antagonists of the TGF-beta/Smad signaling pathway - cell viability counter screen (AID 1346824); also: nearly all actives have a fitted effect of over 50% in size
Procedure, shortened: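 SBE-bla HEK 293T cells, incubated overnight, then compound plus 0.25 ng/mL TGF-beta1 (stock added) for 5 hr at 37 C. Viability was read in the same wells by CellTiter-Glo luminescence after 30 min at room temperature.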

[18] = qHTS assay to identify small molecule agonists of the TGF-beta/Smad signaling pathway - cell viability counter screen (AID 1346829); also: top concentration of the series differs between compounds; nearly all actives have a fitted effect of over 45% in size
Procedure, shortened: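 Compound-treated SBE-bla HEK 293T cells (5 hr, 37 C) were assessed for viability with CellTiter-Glo in parallel with the reporter read.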

[19] = target: Estrogen receptor beta (Homo sapiens) (UniProt Q92731); test: qHTS assay to identify small molecule agonists of the estrogen receptor beta (ER-beta) signaling pathway (AID 1259377; active = well fitted activation curve with a large enough effect in the signal ratio in the repeat runs, not every such curve was filed as active; the % refers to the signal ratio)
Procedure, shortened: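 In HEK293T cells bearing a UAS-beta-lactamase reporter under ER-beta control, DMSO-delivered compounds were incubated for 16 hr at 37C. Activity was detected as fluorescence 2 hours after LiveBLAzer B/G FRET substrate addition.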

[20] = target: Estrogen receptor beta (Homo sapiens) (UniProt Q92731); test: qHTS assay to identify small molecule antagonists of the estrogen receptor beta (ER-beta) signaling pathway (AID 1259378; active = well fitted inhibition curve with a large enough effect in the signal ratio in the repeat runs, not every such curve was filed as active; the % refers to the signal ratio)
Procedure, shortened: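 ER-beta-UAS-bla HEK293T cells in 2% charcoal-stripped FBS medium treated with compound plus 1nM final 17-beta-estradiol for 16 hr at 37C. Beta-lactamase reporter read by FRET substrate fluorescence after 2 hours at room temperature.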

Measured: Potency

Chain of Progesterone receptor (Homo sapiens) (P06401 whole entry, looked up): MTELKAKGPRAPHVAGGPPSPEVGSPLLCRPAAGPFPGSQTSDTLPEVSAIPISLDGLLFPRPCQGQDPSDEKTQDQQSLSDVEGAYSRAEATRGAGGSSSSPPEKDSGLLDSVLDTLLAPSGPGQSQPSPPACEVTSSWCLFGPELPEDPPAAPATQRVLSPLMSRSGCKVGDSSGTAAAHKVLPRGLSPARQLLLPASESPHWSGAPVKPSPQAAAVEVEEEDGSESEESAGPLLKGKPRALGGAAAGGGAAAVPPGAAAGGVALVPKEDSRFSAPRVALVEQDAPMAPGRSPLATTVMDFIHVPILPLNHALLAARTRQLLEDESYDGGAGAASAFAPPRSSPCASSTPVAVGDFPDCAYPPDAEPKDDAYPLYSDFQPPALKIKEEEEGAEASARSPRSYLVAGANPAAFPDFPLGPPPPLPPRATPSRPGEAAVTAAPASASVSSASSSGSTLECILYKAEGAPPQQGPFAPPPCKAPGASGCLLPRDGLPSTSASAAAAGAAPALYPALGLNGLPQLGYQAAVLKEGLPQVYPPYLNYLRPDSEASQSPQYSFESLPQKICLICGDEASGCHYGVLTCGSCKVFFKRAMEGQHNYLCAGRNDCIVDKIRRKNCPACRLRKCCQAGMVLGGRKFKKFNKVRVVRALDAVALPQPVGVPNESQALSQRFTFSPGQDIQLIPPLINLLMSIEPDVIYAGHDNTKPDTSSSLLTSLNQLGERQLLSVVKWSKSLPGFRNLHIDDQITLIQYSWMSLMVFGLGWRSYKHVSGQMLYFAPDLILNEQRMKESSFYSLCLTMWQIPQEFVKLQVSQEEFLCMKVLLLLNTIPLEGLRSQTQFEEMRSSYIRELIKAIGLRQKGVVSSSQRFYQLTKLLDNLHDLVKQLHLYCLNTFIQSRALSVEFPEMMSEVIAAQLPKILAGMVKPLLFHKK
Chain of Thyrotropin receptor (Homo sapiens) (P16473 whole entry, looked up): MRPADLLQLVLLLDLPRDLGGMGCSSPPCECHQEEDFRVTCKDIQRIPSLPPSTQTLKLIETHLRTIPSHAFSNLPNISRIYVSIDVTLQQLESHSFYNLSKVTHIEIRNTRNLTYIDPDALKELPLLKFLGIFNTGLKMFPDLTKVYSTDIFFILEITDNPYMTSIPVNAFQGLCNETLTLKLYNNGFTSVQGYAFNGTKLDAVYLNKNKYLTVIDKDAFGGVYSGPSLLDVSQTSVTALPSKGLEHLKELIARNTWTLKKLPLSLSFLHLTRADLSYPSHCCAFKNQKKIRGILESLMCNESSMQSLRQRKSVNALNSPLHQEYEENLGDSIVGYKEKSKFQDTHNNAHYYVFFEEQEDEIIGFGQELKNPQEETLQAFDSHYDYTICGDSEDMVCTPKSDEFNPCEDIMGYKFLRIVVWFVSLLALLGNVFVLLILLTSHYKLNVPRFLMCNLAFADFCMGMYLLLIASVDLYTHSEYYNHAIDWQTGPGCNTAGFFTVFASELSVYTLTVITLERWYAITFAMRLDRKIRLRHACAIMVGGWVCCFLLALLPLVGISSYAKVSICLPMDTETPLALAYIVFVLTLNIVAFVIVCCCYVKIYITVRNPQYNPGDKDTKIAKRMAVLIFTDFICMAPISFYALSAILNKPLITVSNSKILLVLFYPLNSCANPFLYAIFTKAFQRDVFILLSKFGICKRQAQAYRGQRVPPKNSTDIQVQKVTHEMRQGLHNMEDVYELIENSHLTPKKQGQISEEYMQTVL
Chain of Estrogen receptor (Homo sapiens) (P03372 whole entry, looked up): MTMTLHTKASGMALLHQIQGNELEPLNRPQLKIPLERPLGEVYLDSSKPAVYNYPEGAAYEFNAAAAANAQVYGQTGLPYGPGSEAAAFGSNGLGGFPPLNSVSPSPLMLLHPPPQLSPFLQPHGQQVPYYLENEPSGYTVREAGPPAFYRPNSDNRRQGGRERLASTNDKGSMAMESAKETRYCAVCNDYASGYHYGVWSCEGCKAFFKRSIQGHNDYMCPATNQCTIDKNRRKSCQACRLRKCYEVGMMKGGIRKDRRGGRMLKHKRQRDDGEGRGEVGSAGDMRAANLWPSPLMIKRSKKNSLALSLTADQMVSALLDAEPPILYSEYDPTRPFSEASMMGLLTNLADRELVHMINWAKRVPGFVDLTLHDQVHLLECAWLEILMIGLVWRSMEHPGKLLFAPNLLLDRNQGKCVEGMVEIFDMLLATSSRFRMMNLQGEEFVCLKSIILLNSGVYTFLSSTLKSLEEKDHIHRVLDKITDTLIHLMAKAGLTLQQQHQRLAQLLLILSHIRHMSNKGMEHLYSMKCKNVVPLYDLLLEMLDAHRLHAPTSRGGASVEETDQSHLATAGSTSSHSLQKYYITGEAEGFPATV
Chain of Androgen receptor (Homo sapiens) (P10275 whole entry, looked up): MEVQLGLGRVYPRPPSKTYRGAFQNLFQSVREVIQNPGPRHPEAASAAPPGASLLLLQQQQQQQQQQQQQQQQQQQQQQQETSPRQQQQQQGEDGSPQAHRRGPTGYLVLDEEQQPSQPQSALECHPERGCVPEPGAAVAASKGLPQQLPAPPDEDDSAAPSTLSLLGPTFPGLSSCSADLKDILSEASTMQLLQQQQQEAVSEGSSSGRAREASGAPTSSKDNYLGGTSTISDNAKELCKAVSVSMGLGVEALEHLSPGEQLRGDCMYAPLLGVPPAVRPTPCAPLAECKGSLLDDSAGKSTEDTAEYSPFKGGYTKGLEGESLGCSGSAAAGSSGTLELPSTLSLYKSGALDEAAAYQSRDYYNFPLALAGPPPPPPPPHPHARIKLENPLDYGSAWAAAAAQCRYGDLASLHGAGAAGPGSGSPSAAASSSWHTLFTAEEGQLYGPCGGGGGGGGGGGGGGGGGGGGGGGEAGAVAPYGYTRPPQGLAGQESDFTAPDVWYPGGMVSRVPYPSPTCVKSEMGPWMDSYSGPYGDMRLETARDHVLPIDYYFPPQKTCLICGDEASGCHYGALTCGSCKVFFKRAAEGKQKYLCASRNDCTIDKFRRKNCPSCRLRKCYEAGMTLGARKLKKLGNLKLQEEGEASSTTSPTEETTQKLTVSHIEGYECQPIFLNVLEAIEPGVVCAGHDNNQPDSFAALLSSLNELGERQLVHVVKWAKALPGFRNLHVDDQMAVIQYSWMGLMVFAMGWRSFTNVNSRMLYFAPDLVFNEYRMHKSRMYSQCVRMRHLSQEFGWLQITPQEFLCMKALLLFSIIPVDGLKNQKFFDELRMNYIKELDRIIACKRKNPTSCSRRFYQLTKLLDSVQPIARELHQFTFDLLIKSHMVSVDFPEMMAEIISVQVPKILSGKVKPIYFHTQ
Chain of Estrogen receptor beta (Homo sapiens) (Q92731 whole entry, looked up): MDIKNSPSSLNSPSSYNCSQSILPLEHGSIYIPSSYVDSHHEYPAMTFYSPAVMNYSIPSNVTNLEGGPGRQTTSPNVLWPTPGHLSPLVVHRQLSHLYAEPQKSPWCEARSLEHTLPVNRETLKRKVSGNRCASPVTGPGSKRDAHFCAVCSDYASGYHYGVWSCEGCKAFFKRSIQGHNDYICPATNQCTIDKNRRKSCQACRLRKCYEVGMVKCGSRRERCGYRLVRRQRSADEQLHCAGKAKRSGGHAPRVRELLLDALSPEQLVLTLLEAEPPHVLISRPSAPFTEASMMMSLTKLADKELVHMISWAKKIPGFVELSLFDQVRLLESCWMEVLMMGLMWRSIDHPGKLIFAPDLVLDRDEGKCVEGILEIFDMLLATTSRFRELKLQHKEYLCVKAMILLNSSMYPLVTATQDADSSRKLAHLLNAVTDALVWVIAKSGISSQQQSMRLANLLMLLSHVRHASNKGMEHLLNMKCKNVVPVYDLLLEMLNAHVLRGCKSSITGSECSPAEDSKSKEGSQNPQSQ

CCC(C)(C)C1CCC(=O)CC1
not listed: [19] | [20]
inactive: all other assays above

CCNC(=O)NCCCOc1cccc(CN2CCCCC2)c1
not listed: [7] | [10] | [11] | [19] | [20]
inactive: all other assays above

CC(=O)/C=C/c1ccco1
not listed: [7] | [11] | [12] | [19] | [20]
inactive: all other assays above

CC(=O)OC[C@H]1O[C@@H](OC(C)=O)[C@H](OC(C)=O)[C@@H]1OC(C)=O
not listed: [12] | [19] | [20]
inactive: all other assays above

O=C(/C=C/c1ccccc1)NCCO
not listed: [5] | [6] | [7] | [13] | [20]
inactive: all other assays above

O=C(O)C(=O)Nc1cccc(-c2nn[nH]n2)c1
not listed: [7] | [9] | [19] | [20]
inactive: all other assays above

CN[C@@H]1[C@H](O)[C@H](NC)[C@H]2O[C@@]3(O)C(=O)C[C@@H](C)O[C@H]3O[C@@H]2[C@H]1O
not listed: [19] | [20]
inactive: all other assays above

CCCCC(=O)N(C)C
not listed: [7] | [12] | [14] | [15] | [19]
inactive: all other assays above

CNC(=O)C(c1ccccc1)c1ccccc1
not listed: [6] | [7] | [14] | [15] | [17] | [20]
inactive: all other assays above

O=S(=O)(O)CCO
active: [13] 49.2 µM
not listed: [5] | [7] | [12] | [19]
inactive: all other assays above

CCS(=O)(=O)CCn1c([N+](=O)[O-])cnc1C
not listed: [7] | [19] | [20]
inactive: all other assays above

CN(C)CCOCCN(C)CCO
not listed: [7] | [19] | [20]
inactive: all other assays above

O=C(O)CCNC(=O)c1ccccc1
not listed: [7] | [12] | [17] | [19] | [20]
inactive: all other assays above

CCC(O)C(C)(C)C (stereo not given)
not listed: [7] | [19] | [20]
inactive: all other assays above
